The text below walks through data of PubChem BioAssay AID808 (Columbia University Molecular Screening Center, 2007).

Structures are written as SMILES. Hit rate of the full screen: of about 93,000 compounds, about 180 (0.19%) were called active. The sample holds actives, similar compounds and a random draw of the others, so the mix is not that of the screen. A number with no mark means an inactive call.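 Rule for the calls: active = activation above the screen mean plus 3 SD, with well images confirming the hit on visual review (cut at about 28% in these data, passing the limit was not always enough); inconclusive = activation above that limit but images do not confirm it; inactive = activation not above that limit.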

This assay is described as follows: potentiators of TNFa-induced VCAM1 expression, primary screen, imaging, HUVEC, TNFa stimulus, immunofluorescence (AID 808).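 Note: signal is the number of cytoplasmic VCAM-1 stained grains per positive cell.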 The settings on record: HUVEC TNFa-stimulated VCAM-1 immunofluorescence, high-content imaging; at 2 µM; active compounds read high; scaled per plate to unstimulated/TNFa-only wells.
Regarding `Cc1cccc(C)c1N1CCN(S(=O)(=O)N2CCOCC2)CC1`, the activation is -11.4%.
In the case of `CCCCN(C)C(=O)C1CCN(Cc2ccccn2)CC1` it was 35.5% (active); in that of `CCCNS(=O)(=O)c1ccc2c(c1)CCCN2C(C)=O`, -100%.
For `Cc1cc(=O)oc(C)c1C(=O)NC1CC(C)(C)NC(C)(C)C1`, the activation is 12.6%.
On to `COc1ccc(C(C(=O)NCc2ccccc2)N(Cc2cccs2)C(=O)c2cnccn2)cc1` (stereo not drawn), for which the activation was -2.8%.
Consider `COc1ccc(F)cc1S(=O)(=O)Nc1ccc2c(c1)OCO2`, for which the activation is 22.9%.
For `CCOC(=O)NCc1ccc2c(c1)OCO2`, the activation was -8.2%.
Consider `COC(=O)C1=C(C)N=C2SC(C)C(=O)N2C1/C=C/c1ccccc1` (stereo not drawn), for which the activation was -6.2%.
The result for `Brc1ccc(-c2nnc(-c3ccccc3)o2)o1` reads 20.5%; that for `CC(=O)c1cnn(-c2cc(Oc3ccc(F)cc3)ncn2)c1C`, 50.8% (active); that for `CSCc1cc(N2CCOCC2)nc(SCc2ccc(Cl)cc2Cl)n1`, -7.6%.
With `Cc1nnc(SCC(=O)NC2CCCC2)s1`, the activation is -13.9%.
As to `CCOC(=O)N1CCC(NC(=O)c2ccc3nc(N4CCOCC4)sc3c2)CC1`, the activation was -2.2%.
In the case of `O=C(CS(=O)(=O)Cc1ccccc1)NCC1CCCO1` (stereo not drawn) it was 24.8%.
In the case of `COCCNS(=O)(=O)c1cc(Br)ccc1OC` it was 35.9% (active); in that of `Cc1ccc(CNC(=O)CCCNC(=O)c2ccc(Cl)cc2)n1C`, 7.4%; in that of `CCCc1cc(=O)[nH]c(SCc2ccc(C#N)cc2)n1`, -3%.
For `Cc1cc(C)n(-c2nc(O)cc(=O)[nH]2)n1`, the activation was -0.9%.
Regarding `CCOC(=O)CCc1c(C)c(C#N)c2[nH]c3ccccc3n2c1=O`, the activation is 0.5%.
The result for `COc1ccc2c(c1)C=CC1(O2)N(CCO)c2ccccc2C1(C)C` (stereo not drawn) reads 1.4%; that for `COc1ccc(C(=O)OCC(=O)NCC2CCCCC2)cc1S(=O)(=O)N1CCCc2ccccc21`, -5.3%.
In the case of `COC(=O)c1sc2ncccc2c1OCc1ccc(Cl)cc1Cl` it was -10.3%; in that of `O=C1CC(Sc2ncn[nH]2)C(=O)N1c1ccccc1` (stereo not drawn), 4.7%.
With `COCCNC(=O)c1snc2ccc(Cl)cc12`, the activation is 11.1%.
As for `COc1ccc(-c2nnc(SCC(=O)NC3CCCCC3)o2)cc1OC`, the activation was -87.2%.
Turning to `C=C(Cl)COC(=O)C1C2C=CC(C2)C1C(=O)O` (stereo not drawn), the activation is 12.1%.
Regarding `C=CCOc1ccc(/C=N/n2cncn2)cc1OC`, the activation was 4.4%.
The result for `O=S(=O)(c1cccs1)N1CCN(Cc2ccccc2)CC1` reads 6.9%; that for `CCCN1C(=O)C(NS(=O)(=O)c2ccc(N)cc2)(C(F)(F)F)C(C(=O)OC)=C1C` (stereo not drawn), 1.5%; that for `CN1CCN(c2nc3c(c(=O)[nH]c(=O)n3C)n2Cc2cccc3ccccc23)CC1`, -8.9%.
The result for `O=c1c2ccccc2nc2n1C(CSCc1cccc(C(F)(F)F)c1)CS2` (stereo not drawn) reads -7.9%; that for `Cc1c(Nc2cc(N3CCCC(C)C3)c3nonc3c2[N+](=O)[O-])c(=O)n(-c2ccccc2)n1C` (stereo not drawn), -5.2%.
In the case of `O=C(Nc1nncs1)c1ccccc1NS(=O)(=O)c1cccs1` it was 5.4%; in that of `CC1(C)CC(=O)C=C(N2CCCC2)C1`, 79% (active).
In the case of `CCOC(=O)c1ccc(NC(=O)CS(=O)(=O)c2cn(CC)c3ccccc23)cc1`, the activation is -6.9%.
The result for `O=C(COc1ccc2ccccc2c1)N1CCN(C(=O)c2cccs2)CC1` reads -21.6%; that for `Cn1c(=O)n(C)c2cc(CNc3ccc(N4CCOCC4)c(C(=O)O)c3)ccc21`, -26.1%; that for `COc1ccc(OC)c(NC(=O)CCN2CCC(C)CC2)c1`, 1.4%.
The result for `O=C(NCc1cccnc1)Nc1ccccc1F` reads 10.6%; that for `Cc1ccc(S(=O)(=O)NC(=O)N2CCCC(C)(C)C2)cc1`, 4.1%.
In the case of `Cc1nc2nc[nH]n2c(=O)c1NC(=O)c1cccc(OCC(C)C)c1` it was -5.4%; in that of `O=C1c2ccccc2C(=O)c2c1cccc2N1CCN(Cc2ccccc2)CC1`, 8.5%; in that of `CCCOc1cc(C)c(S(=O)(=O)n2nnc3ccccc32)cc1C`, 45.5% (active).
On to `COc1cc(C)nc(N2CCCC(C(=O)NCC(C)C)C2)n1` (stereo not drawn), for which the activation is 5.6%.
In the case of `O=C(CSc1nc2ccccc2o1)N1CCN(c2ccc(Cl)cc2)CC1` it was 6.9%; in that of `O=[N+]([O-])c1ccccc1OCCCCN1CCCCC1`, -6.6%; in that of `CC(=O)Nc1ccc(S(=O)(=O)N2CCN(C(=O)c3ccccc3F)CC2)cc1`, -7.6%.
The result for `CSc1ccc(CCNC(=O)C2CCN(c3nnc(-n4cccc4)s3)CC2)cc1` reads -2.8%; that for `COc1cc(-c2nc(-c3ccncc3)no2)cc(OC)c1OC`, 1.5%; that for `Cc1ccc(S(=O)(=O)N(CC(=O)NCCSC2CCCCC2)c2ccccc2F)cc1`, 8.5%.
The result for `CC(C)N1C(=O)C2C(C(=O)NC3CCCCC3)C3C=CC2(O3)C1C(=O)NC1CCCC1` (stereo not drawn) reads -10.8%; that for `CCC(c1nnnn1Cc1ccco1)N(CCc1ccccc1)Cc1cc2cccc(C)c2[nH]c1=O` (stereo not drawn), -0.4%.
As to `O=C(CO/N=C/c1ccccc1O)NNC(=O)c1ccccc1Cl`, the activation was 2.1%.
In the case of `O=C(CCCn1c(=O)[nH]c2cc(Cl)ccc2c1=O)NCCN1CCN(c2ccccc2)CC1` it was 4%; in that of `CC1(C)Cc2cccc(OCC(N)=O)c2O1`, -5.6%.
Take `COc1ccc(CC(=O)Nc2sc(Cc3ccccc3)c(C)c2C(N)=O)cc1`: the activation is 8.4%.
In the case of `Cc1cnc(NC(=O)C2CCCC2)s1` it was -57.6%; in that of `O=C(Nc1nccs1)C1CCN(S(=O)(=O)c2ccc(Cl)c(C(F)(F)F)c2)CC1`, -9.5%.
Consider `CCOc1ccc(NC(=O)Nc2ccc(N(C)C(C)=O)cc2)cc1`, for which the activation is 16.6%.
The result for `COc1cc(/C=N/NC(=O)Nc2ccccc2)ccc1OCCOc1ccccc1C` reads -51.1%; that for `O=C(NCCN1CCOCC1)[C@H](Cc1ccccc1)N1C(=O)c2ccccc2C1=O`, -8.5%.
As for `CCOC(=O)CCP(=O)(O)C(O)(c1ccccc1)c1ccccc1`, the activation was -1.8%.
For `CCN(CC)C(=O)CSC1c2ccccc2C(=O)N1c1ccccc1` (stereo not drawn), the activation was -7.1%.
On to `O=C(Nc1cc2c3c(c1)C1CCCC1CN3CC1CCCC21)c1ccc([N+](=O)[O-])cc1` (stereo not drawn), for which the activation is -2.9%.
As to `Cc1cc(Cl)c(S(=O)(=O)NCC2CCCO2)cc1OCC(N)=O` (stereo not drawn), the activation is 25.1%.
As to `CN(C)S(=O)(=O)c1ccc(N2CCCC2)c(C(=O)NCc2ccccc2)c1`, the activation was -5.1%.
In the case of `O=C(OCC(=O)N1CCCC1)c1ccco1` it was -4.1%.
The result for `O=C(NCCN1CCN(Cc2ccccc2)CC1)c1cc2c(=O)[nH]c3ccccc3c2s1` reads 2.1%; that for `COc1ccc(-c2c3c(=O)n(C)c(=O)n(C)c3cn2-c2cccc(OC)c2)cc1`, -7.7%; that for `NC(=O)CCCC1=NS(=O)(=O)c2ccccc2N1`, 2.1%.
The result for `Cc1c(C(=O)OCC(=O)N(CCC#N)c2ccccc2)oc2c1ccc1ccccc12` reads -4.9%; that for `O=C(Nc1ccc2nc3n(c(=O)c2c1)CCCCC3)c1ccccc1Cl`, -7.6%.
Take `CCCN1Cc2cccc(C(=O)Nc3ccc(S(=O)(=O)N4CCCCCC4)cc3)c2C1=O`: the activation was 1.5%.
In the case of `COc1ccc(OC)c(N=Cc2c(O)[nH]c3ccccc23)c1` it was 41.3% (active).
The result for `CCC(C)(C)n1nnnc1C(c1cccs1)N1CCN(c2nc3ccccc3s2)CC1` (stereo not drawn) reads 0.6%.
The result for `CCC(CC)c1nnc(NS(=O)(=O)Cc2ccccc2)s1` reads 11.2%; that for `Cc1n[nH]c(C)c1S(=O)(=O)N1CCCC(C(=O)NCC2COc3ccccc3O2)C1` (stereo not drawn), -3.9%; that for `CC1(C)C2CCC13CS(=O)(=O)NC3C2` (stereo not drawn), 19.3%.
In the case of `COc1ccccc1NC1=NC(c2ccc(Cl)cc2)N=C(N)N1` (stereo not drawn), the activation was -12.5%.
The result for `CSc1nnc2c(n1)OC(c1cn(C)c3ccccc13)N(C(C)=O)c1ccccc1-2` (stereo not drawn) reads -5%.
Regarding `Cc1cccc(Cn2c(SCCO)nc3c2c(=O)n(C)c(=O)n3C)c1`, the activation is -4.1%.
The result for `Cc1cccc(C)c1OC(=O)CSc1nnc(-c2ccccc2)o1` reads 3.9%; that for `Cc1c(-c2ccccc2)nc(N)c(C#N)c1-c1cccs1`, -3.7%.
In the case of `CCN(CC(=O)NC(C)C)C(=O)CCNC(=O)c1ccc(Cl)cc1` it was -9.6%; in that of `O=C(COC(=O)C12CC3CC(CC(C3)C1)C2)NCc1ccco1`, 3.3%; in that of `COc1ccc(Cl)cc1C(=O)NCC#N`, 5.7%.
As to `COc1ccc(CCN(Cc2cc3cccc(C)c3[nH]c2=O)C(=O)N2CCCC2)cc1OC`, the activation is -91.4%.
On to `CCOC(=O)c1ccc(NC(=O)CSc2ncccn2)cc1`, for which the activation is 21.4%.
In the case of `C=CCn1c(COc2cccc3cccnc23)nnc1SCC(=O)OC` it was -28.4%.
Turning to `Cc1cnc(NC(=O)CSc2nnc(-c3ccccc3)n2Cc2ccccc2)s1`, the activation was -2%.
The result for `CCN(CC)CCCNC(=O)CCc1ccccc1` reads 4.1%; that for `Cc1ccc(F)cc1NC(=O)c1ccc2c(c1)OCO2`, -96.8%.
In the case of `C=C(Br)CN1CCN(CC(=C)Br)CC1` it was 17.8%.
For `Cc1ccc(Cn2nnc3c(=O)n(CC(=O)N4CCCCC4)cnc32)cc1`, the activation was 5.6%.
The result for `Cc1cc(NC(=O)COc2ccc(Cl)cc2Cl)n(CCC#N)n1` reads 4.1%; that for `Nc1nonc1-c1noc(-c2ccc(Br)o2)n1`, 9.6%; that for `CC(C)NC(=O)c1ccccc1S(=O)c1ccccc1C#N` (stereo not drawn), -0.6%.
With `Cc1ccc(OCc2nnc(NC(=O)OCC(C)C)s2)cc1`, the activation was 0.2%.
